# Source: PubChem BioAssay (NCATS)
# Records with an inconclusive call do not appear. Where a call stands in place of a potency, no number is given. The source made the active and inactive calls. The call rests on the fitted dose curve; in most records, active means well fitted cell-killing curve with a large enough effect; inconclusive means small, poorly fitted or top-dose-only effect; inactive means flat fitted curve, though single readings scatter.
# Assay: Identifying Small Molecule Inhibitors of Pancreatic Cancer Stem Cells (SN12C, Adherent) (AID 1259358);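 further: cell survival measured after 48 h of compound exposure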
# Conditions: viability/growth inhibition; series mostly up to 46.1 µM
# Source text: Progenitor-like cancer cells, often referred to as cancer stem cells (CSC), are believed to be the drivers of therapeutic resistance and rapid recurrence. CSCs are postulated to reside in specific niches characterized by low oxygen tension, limited nutrient supply, and high redox load. Selectively targeting CSC, alone or in combination with cytotoxic agents, as a means to produce durable remissions is an appealing concept. Modeling these cells in in vitro setting is an important step in finding new therapies and/or targets. Multiple reports highlight that forcing cells in culture into 3-dimensionaly architectures (spheroids) re-establishes key progenitor-like transcriptional signatures. Pancreatic cancer is among the diseases with the most dismal outlook which is driven, largely, by recurance following front-line therapies. […] In hopes of deriving new insight into the targeting of these pancreatic CSCs we examined three established pancreatic cancer cell lines in cytotoxicity assays versus a collection of approved and investigational drugs. Importantly, we screened these lines as traditional monolayer (2D) and spheroid (3D) formats to gain an appreciation of agents with differential activity.
# Multicellular tumor spheroids from Panc1, MiaPaCa-2, and the primary low-passage tissue culture line SB.06 were seeded in stem cell media (SCM) in nonadherent 6-well plates coated with hydrogel (Corning Life Sciences, Chelmsford, Mass) and pancreatic spheres generated for 14 days before screening. Cells were seeded into 1536-well solid-bottom white tissue culture treated Greiner Bio One Plates (789173-F) using a MultiDrop Combi (Thermofisher Scientific) dispenser and a small sterile cassette. One column was media alone to be used as a :"no cells" control. The plates were then covered with sterilized stainless steel gasketed lids from Kalypsys. After allowing cells to attach for 4 hours, 23 nL of test compound or control (negative control DMSO and positive control 9.2 uM Bortezomib-final) were added from a 1536-well polypropylene compound source plate to each well using a 1536 head pin tool from Kalypsys. Cells were then incubated for 48 hours at 37C, 95% relative humidity and 5% CO2. After 48 hours, plates were removed from the incubator and 3 uL of CellTiter-Glo (Promega) was added using an Aurora Flying Reagent Dispenser Bioraptor. Plates were incubated at room temperature for 10 minutes prior to reading the luminescence on the Viewlux (PerkinElmer). The relative luciferase units are used to calculate the percent activity using the activity of DMSO in the cells and no cells columns for normalization of no inhibition and full inhibition respectively.
# Potency means the concentration at half of the fitted maximal effect.
row,Structure (SMILES),Potency
1,Cn1c(CCCC(=O)O)nc2cc(N(CCCl)CCCl)ccc21,inactive
2,CCCCC/C=C\C/C=C\C/C=C\C/C=C\CCCC(=O)NC1CC1,inactive
3,Cc1cc(SCc2sc(-c3ccc(C(F)(F)F)c(F)c3)nc2C)ccc1OCC(=O)O,inactive
4,CC(O)(CS(=O)(=O)c1ccc(F)cc1)C(=O)Nc1ccc(C#N)c(C(F)(F)F)c1 (stereo not given),inactive
5,COC[C@H]1OC(=O)c2coc3c2[C@@]1(C)C1=C(C3=O)C2CCC(=O)[C@@]2(C)C[C@H]1OC(C)=O (stereo not given in full),inactive
6,CC1=C2C[C@@H]3[C@@H](CC=C4C[C@@H](O)CC[C@@]43C)[C@@H]2CC[C@]12O[C@H]1C[C@H](C)CN[C@H]1[C@H]2C,inactive
7,C[C@@H]1[C@@H](CC(C[C@H]2O[C@@H]3O[C@]4(C)CC[C@@H]5[C@H](C)CC[C@@H]([C@H]2C)[C@@]35OO4)C[S+](=O)([O-])c2ccc(COC(=O)N(C)C)cc2)O[C@@H]2O[C@]3(C)CC[C@H]4[C@H](C)CC[C@@H]1[C@@]24OO3 (stereo not given in full),118 nM (active)
8,Cn1cc(C2=C(c3cn(C4CCN(Cc5ccccn5)CC4)c4ccccc34)C(=O)NC2=O)c2ccccc21,inactive
9,COc1ccc(C(=O)c2c(C)n(CCN3CCOCC3)c3ccccc23)cc1,inactive
10,C[C@]12CCC(=O)C(O)=C1CC[C@@H]1[C@@H]2CC[C@]2(C)C(=O)CC[C@@H]12,inactive
